Screening results as filed in PubChem.
RAM network inh: inhibitors of the yeast RAM network | S. cerevisiae dse1pr::URA3 reporter, 5-FOA growth OD615, 2 d; analog-sensitive cbk1-as2 kinase mutant strain | inhibition, % at 50 µM | actives 1.8% (n = 190,000) | AID 868;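 active means inhibition above a set limit, 3 SD over mean compound inhibition, cut at about 8.4% in these data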;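 further: 0% = DMSO-only wells with no growth and 100% = 10 µM 1-NA-PP1 full growth; inhibition rescues growth on 5-FOA so higher OD means more RAM inhibition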
S1P4 ag: activates the human S1P4 receptor; O95977; S1P4-expressing cell line, agonist reporter assay; activation, % at 4.98 µM; actives 0.35% (n = 220,000); in the data active means activation above about 11%;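 further: 0% = DMSO vehicle and 100% = reference agonist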
ROMK primary: human ROMK K+ channel modulation, primary screen; actives 2% (n = 130,000); P48048; Tet-inducible ROMK, thallium flux fluorescence; actives lie on both sides; B-score at 10 µM; AID 1918;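 active means signal ratio slope over the read window, or its plate-corrected B-score, at least 3 SD from the plate mean, either direction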;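 further: B-score of the F/F0 ratio slope over 7 to 12 s after thallium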
S1P3 antagonist: S1P3 (human) receptor antagonism; inhibition, % at 4.98 µM; actives 0.27% (n = 170,000); CHO S1P3 NFAT-BLA reporter, FRET fluorescence, antagonist mode; Q99500; AID 485;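 active means inhibition above the plate cutoff, the mean inhibition of test wells on that plate plus 3 SD, cut at about 28% in these data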;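 further: cells challenged with S1P at its EC80 of 0.8 µM; blue over green emission ratio from cleaved BLA substrate after 4 h stimulation; 0% = S1P-stimulated wells and 100% = unstimulated DMSO-only wells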
Target sequence (Q99500 whole entry, looked up): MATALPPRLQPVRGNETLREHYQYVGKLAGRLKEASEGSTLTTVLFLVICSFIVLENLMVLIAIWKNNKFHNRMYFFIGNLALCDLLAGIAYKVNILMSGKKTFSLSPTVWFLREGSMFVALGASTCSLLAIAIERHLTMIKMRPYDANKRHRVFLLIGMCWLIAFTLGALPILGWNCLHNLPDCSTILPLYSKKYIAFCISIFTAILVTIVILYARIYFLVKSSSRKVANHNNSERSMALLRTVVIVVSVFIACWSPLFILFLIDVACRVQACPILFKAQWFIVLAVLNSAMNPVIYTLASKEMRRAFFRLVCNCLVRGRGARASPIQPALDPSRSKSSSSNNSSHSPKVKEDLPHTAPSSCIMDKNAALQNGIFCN
KCC2 mod: modulators of human KCC2 chloride dependent transport | Q9H2X9 | KCC2 cells, thallium flux FluoZin-2 fluorescence | B-score of Tl+ flux slope (higher = more flux/activation; lower = inhibition) at 10 µM | actives 2.2% (n = 190,000) | AID 1456;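 active means thallium flux slope and its plate-corrected score both differing from the plate sample mean at a set confidence after two filtering rounds, in either direction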;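 further: slope of fluorescence scaled to starting intensity during 10 to 20 s after thallium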
S1P4 antag: antagonists of human S1P4 receptor | inhibition, % at 4.98 µM | O95977 | S1P4-expressing cells, antagonist mode, reporter read-out | actives 0.26% (n = 220,000); in the data active means inhibition above about 29%;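 further: 0% = wells stimulated with agonist and 100% = vehicle wells without agonist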
S1P4 agonist cf: human S1P4 agonism, confirmation | shares compounds with S1P4 ag | S1P4 agonist cell-based reporter assay | activation, % at 4.98 µM | actives 7% (n = 740) | AID 1523; in the data active means activation above about 12%;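 further: 0% = vehicle and 100% = full reference agonist response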
S1P1 agonist: counter-screen for S1P4 agonists: agonists of human S1P1 | S1P1 agonist cell-based assay, activation | activation, % at 4.98 µM | shares compounds with S1P4 ag | AID 1563 | actives 4% (n = 740); in the data active means activation above about 21%;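 further: 0% = vehicle wells and 100% = reference agonist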
The depositor's hits bear a star; / = no result shown. Shown are actives, neighbours in structure and some others; about 5.1% of the full set was active somewhere.

SMILES | RAM network inh | S1P4 ag | ROMK primary | S1P3 antagonist | KCC2 mod | S1P4 antag | S1P4 agonist cf | S1P1 agonist
CCNC(=S)N(CCc1cccc(C)c1)Cc1cc2cc(OC)c(OC)cc2[nH]c1=O | 1 | 51* | 1.1 | -2 | 0 | -2 | -1 | -4
CC(C)Sc1nc2ccc(Br)cc2[nH]1 | 0 | 14* | -0.79 | -8 | -1.9 | -15 | -2 | 2
CCCN(CCC)C(=O)CC(c1ccccc1)c1cc(C)ccc1O (stereo not given) | 2 | 51* | -0.91 | / | / | -8 | -2 | 2
Cc1ccc(C(=O)Nc2nc3n(n2)C(c2ccccc2)CC(=O)N3)cc1 (stereo not given) | / | 1 | -0.14 | -16 | -0.036 | 5 | / | /
Cc1cc(N2CCCC(C(=O)Nc3ccc4c(c3)CCC4)C2)n2ncnc2n1 (stereo not given) | 0 | 17* | -1.7 | 9 | 0.045 | 12 | -2 | -5
O=C(O)C(Cc1ccccc1)N1C(=O)/C(=C/c2ccccc2)SC1=S (stereo not given) | 5 | 1 | -0.84 | -2 | -2.1 | -24 | / | /
COCCN1C=C(C(=O)OC)C(c2ccc(OC)c(OC)c2)C(C(=O)OC)=C1 | 0 | 3 | 0.44 | -26 | / | -10 | / | /
CSc1nc(N)c(C#N)c(-c2ccc(Cl)cc2)c1C#N | 6 | 11* | / | -6 | -0.61 | 20 | 9 | -8
Cc1ccc(C)n1-c1ccc(C(=O)N/N=C/c2ccncc2)cc1 | 1 | 2 | -0.17 | -10 | 1.4 | -30 | / | /
COc1ccccc1N(C)S(=O)(=O)c1ccc(C(=O)Nc2nc(C)cs2)cc1 | 4 | 1 | -0.75 | -8 | -1.2 | -5 | / | /
Cc1ccc(NC(=O)C2CCCN2C(=O)Oc2ccccc2)cc1 (stereo not given) | 1 | 14* | / | -8 | 0.45 | -10 | -2 | -13
COc1ccc(-c2noc(CSc3nc4sc(C)c(C)c4c(=O)n3-c3ccccc3)n2)cc1 | 2 | 21* | 0.36 | -2 | -0.046 | -11 | 0 | -1
O=c1oc2ccccc2c(Nc2cccc(O)c2)c1[N+](=O)[O-] | 1 | -3 | -0.34 | / | / | -7 | / | /
S=c1[nH]nc(-c2ccco2)n1Cc1ccccc1 | 0 | 1 | 0.43 | / | -0.7 | -11 | / | /
COc1ccc(-c2nnc(SCc3nnc(-c4cccs4)o3)n2CC2CCCO2)cc1 (stereo not given) | 1 | 57* | -0.25 | -12 | -0.44 | -11 | -1 | 5
CCCC(=O)Nc1ccc(-c2nc3cc(C)c(C)cc3o2)cc1 | 1 | 13* | -0.034 | 19 | / | 5 | 0 | -4
Cn1ncc(Br)c1C(=O)OCC(=O)Nc1nc(-c2ccccc2)cs1 | 4 | -3 | / | / | / | -24 | / | /
CC(=O)N/N=C(\C)C1COc2ccccc2O1 (stereo not given) | / | 0 | / | -9 | 0.2 | 10 | / | /
O=S(=O)(c1ccc2oc(=S)[nH]c2c1)N1CCCCC1 | / | 1 | / | -47 | -0.41 | 8 | / | /
Cn1c(-c2ccccc2)n[nH]c1=S | / | 3 | / | 1 | 0.15 | -16 | / | /
O=C(NNc1c2ccccc2nc2ccccc12)C12CC3CC(CC(C3)C1)C2 | / | 13* | / | 6 | 0.19 | -15 | -2 | -3
O=c1c2[nH]c3ccccc3c2ncn1CCC1=CCCCC1 | 3 | 17* | 0.021 | 12 | -0.43 | -9 | -2 | -2
CCOc1cc(N2CCOCC2)c(OCC)cc1NC(=O)c1ccc(C)cc1 | 3 | 155* | 0.19 | -3 | / | -6 | -2 | 0
CC(=O)OCC1(C)CN(c2ccccc2)N(C(=O)c2ccc(C(C)(C)C)cc2)C1=O (stereo not given) | 1 | 25* | -0.39 | -3 | -1.3 | 3 | -2 | -5
O=S(=O)(CCNCc1cccs1)c1ccc(Cl)cc1 | / | 36* | / | -15 | -0.88 | 8 | -2 | -2
CC(C)(C)c1ccc(N2C(=O)CSC2c2cccnc2)cc1 (stereo not given) | / | 99* | / | -3 | 0.58 | 12 | -1 | -6
CCOc1ccc(/C=N/Nc2ccc(C(F)(F)F)cc2[N+](=O)[O-])cc1O | 3 | -2 | 0.61 | -13 | 0.11 | 6 | / | /
O=C(CCCCCn1c(=S)[nH]c2ccc(N3CCOCC3)cc2c1=O)NCc1cccc(Cl)c1 | 2 | 5 | 0.019 | 9 | -0.52 | -39 | / | /
